# Results as given in the supplement of paper PMC11417369.
# Whole data set: some 25,000 sequences, median “ln(normalized median fluorescence intensity)” near 7.1, cut for the highest 2% near 10. The sample as a whole holds a higher share of the highest values than the screen did.
# Test system: PfSIP2 AP2 domain 1 (GST-tagged)
# Assay: gcPBM binding intensity (ln(normalized median fluorescence intensity)); higher = stronger DNA binding
# How it was run: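 Binding of GST-tagged P. falciparum DNA-binding domains, expressed in E. coli and used at about 25 μg on average, was carried out for 1 h in 1× PBS containing 1% milk, 0.2 mg/ml BSA, 0.5% salmon testes DNA and 0.03% Triton X-100. The target was an Agilent 4 × 180k array of primer-extended double-stranded 36-bp intergenic genomic probes plus negative controls, read with Alexa488 anti-GST antibody at 488 nm. Binding intensity is the highest Masliner-normalised natural-log median intensity across replicate spots of either probe orientation.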
row,Sequence,gcPBM binding intensity (ln)
1,AAAAATAAAATGATGGTGCACATAAAGTATGGTTAC,11.3
2,TTTCTTTTTAAATAGGTGCATATTTTTATAAATATA,11
3,AATTTTGTATAGGTATCACACATGAAATATATTATT [CACACA_site5526],6.98
4,GCTGAAAGGATAAAGGTGCATATTTTTTAAAAAATT [GTGCAC_site9487],11.2
5,TATATTATAGGTTGTGTACACATATTATATAGTACT [CACACA_site4583],7.16
6,GTTTAACTGTTTTATACACACAATGTATACAATAAA [CACACA_site2959],7.02
7,AAAAAAAAAAAAAAAGTGCATATATAAATATTGTAT [GTGCAC_site9459],9.58
8,CACACAGGTAAAAAGGTGCAGTTGAAATATTCCTCA [GTGCAC_site9730],11.1
9,TGCCCTTTGGTTATAACACACATGCACACGTAAATA [CACACA_site7750],7.71
10,AAAATACATGGACACACACACACACCGATATATATA [CACACA_site5885],7.4
11,TATACATATATTATATGTACATATATATATAATATA [XGTACX_site2942],7.26
12,AAACAGAATACATATACACACATACAAAAAAGTGCA [CACACA_site8235],7.52
13,TTTTAAATTTTTTAAAGTACACGTCGAAAAGGTATA [XGTACX_site76],7.93
14,ATTTGTTCATTTGGTTGTACATAATTTATTTTTATA [XGTACX_site785],7.26
15,TGTTATTAAAATATAGTGCATAATTAACCATTATAA [GTGCAC_site9594],8.63
16,AATATATGTAAATGGACACACACATATATATATATA [CACACA_site9220],9.61
17,TAAATATAGGGTAATAGTACATAATTATATTCTTTT [XGTACX_site3883],6.76
18,TACATATATATTTGTTCACACACACCCAAAAAAAAA [CACACA_site8788],7.01
19,TTTGTATAGTTGTAGGTGCATATCATTTTTAAATGT [GTGCAC_site9708],10.4
20,TATATATATTTTTGTGTGCACTATAATATGAAAATA,10.8

row,Sequence,gcPBM binding intensity (ln)
1,AGAATATATATAATAGTGCAATGTACAATGAACAAA [GTGCAC_site9577],8.01
2,TAATTATGCAGACACACACACACACCCAACTAAAAA [CACACA_site2569],7.27
3,TATATATATATATATGTGCACATTTTATTAAAATGT,9.6
4,ATAATTGTTTAAAGGTGTACAATACATATATTTTAA [XGTACX_site3648],6.91
5,ATATATATGTATATGTGTACTTATATTTGTCATTTT [XGTACX_site1317],7.11
6,AAATAATATTGAAAAGTGCATATTTTTGTTGATATA,8.42
7,ATTTCCCCAACGTGGGTGCATATATTTATGTGTGAA [GTGCAC_site9439],11.1
8,TGAATATTCATATGCACACAAATTAATATACATAAT [CACACA_site442],7.03
9,ATTTATTTATTTATATGTACATATATATATATATAT [XGTACX_site339],9.54
10,AGTAGGCATATTGGTTGTACAAAAAAATTATGCACC [XGTACX_site8925],10.3
11,ATATAATAAATGTAGGTGCATAAAAATATTTTGTTA [GTGCAC_site9780],10
12,GATATATTTTATATATGTACATACAATGGTAAATAT [XGTACX_site2759],7.09
13,ATAAATGAACAAGTGGCACACACACCGTATAACTAA [CACACA_site9047],6.91
14,ATTTTATGTTGAAAGTGTACGTATTAATATGTAGAA [XGTACX_site245],7.34
15,AATGTACCCACACCCACACACAAACAAATATATATA [CACACA_site2751],7.47
16,TACGTTATATACAACTGTACTTGGATAATTATTAAC [XGTACX_site5614],7.13
17,TAATCATTTTAGCTTACACACAAAATTTTGTTATAA [CACACA_site2939],6.93
18,AACATACGACAATACGCACACATATAAGTACATATT [CACACA_site8584],7.13
19,TTTTTTTTTTTTTTTGTGCACAATTATTTCAATTTT [GTGCAC_site9884],8.88
20,TACAATATATTTATAGTGCATATTACTTTTAACTTT,8.41

row,Sequence,gcPBM binding intensity (ln)
1,TATATATATATATATGTGCACATATTTATATGTTTT,9.47
2,TTTTTTTTTTTTTTTGCATGTTGAAAATAAAATTAT [TGCATGCA_site86],6.92
3,TTTTTTTCTATAATACACCAGAAAAAAAAATTAAAA [TGCATGCA_negctrl_site257],6.96
4,TACATACATATATTATGTACATATTTTATTTTTATT [XGTACX_site1642],7.08
5,GACTACACACAAGGGTGTACATATATATTATATATA [XGTACX_site2247],7.31
6,ATAAATAAATTTATACGTACACATAATATATATATA [XGTACX_site4634],8.89
7,TAATAAAAAAAGTGCACACACATAATATATATATAT [CACACA_site3340],10.4
8,ATATATTTTATATGTGTGCACTATATATATATATAT,10.2
9,GTAAGAAAGAAAGGAAGTACGTAAGAAAGTAAGAAC [XGTACX_site1239],7.27
10,TCTTTGTATATATGTTCATTTGTAATATATATTCAT [TGCATGCA_negctrl_site467],7.18
11,TATTTATTATTATGTACACACTATATTAAAACATAA [CACACA_site4549],7.08
12,GAAAAATATATTCTGGTGCATGAATAAAATCATAAA,10.2
13,AGGAATATAAAGTGCACACATAATTTGGGGGCAAAA [CACACA_site258],11.7
14,TGTGCATAAATTTATGCACACATAAAAAAAAAAAAA [CACACA_site8954],9.95
15,AAAATTTCAATAAATACACACATATATATATATATT [CACACA_site1685],7.07
16,TTTTTATTTTTTCAGTGTACATTTAAATTATCTTAT [XGTACX_site3905],6.98
17,TATTGAATAAAATGCACACGCATGCGTTATTTATTA [CACACA_site3479],6.9
18,AAAAAAAAAAAATACGTGCACTATGATATATTATAT,10.3
19,ATTATTTATATTATGGTGCATAATTTTGGGTTTCTT,10.2
20,TTAACATCTTCGTTGACACACAAAAAAAAAAATAAT [CACACA_site1819],7.1
